Assay results from PubChem BioAssay (Tox21).
Several values for one entry are separate records, joined by “and”; a condition that tells them apart may be missing. Equal values may be shown once. Where a structure was tested more than once in an assay, its records may differ in their call. Activity calls are given as the source filed them. Unless noted, calls come from the whole dose curve; as a rule, active = well fitted curve in the direction sought with a large enough effect in the repeat runs; inconclusive = weak or mixed curves; inactive = no such curve, though single readings can be large; an effect the other way counts as inactive or inconclusive.

Tests used:
[1] = qHTS assay to identify small molecule antagonists of the thyroid receptor (TR) signaling pathway (AID 743065); note: nearly all actives have a fitted effect of over 55% in size; note: potency is the fitted concentration of half-maximal effect
Procedure, shortened: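 GH3.TRE-Luc rat pituitary cells carrying two TR response elements driving luciferase were plated for 4 h, given compound plus 1 nM T3 (final), and incubated 23.5 h at 37 C. ONE-Glo luminescence measured reporter inhibition; CellTiter-Fluor fluorescence tracked cytotoxicity.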

[2] = tested on: thyroid hormone receptor (rat, GH3 cells); assay: qHTS assay to identify small molecule agonists of the thyroid receptor (TR) signaling pathway (AID 743066; calls by dose curve)
[3] = biological target: Estrogen receptor (Homo sapiens) (UniProt P03372); assay: qHTS assay to identify small molecule antagonists of the estrogen receptor alpha (ER-alpha) signaling pathway (AID 743069; active = well fitted curve in the direction sought with a large enough effect in the signal ratio in the repeat runs, not every such curve was filed as active; inconclusive = weak or mixed curves, or effect the other way; inactive = no such curve, though single readings can be large or run the other way; the % refers to the signal ratio; note: potency is the fitted concentration of half-maximal effect)
Sequence of Estrogen receptor (Homo sapiens) (P03372 whole entry, looked up): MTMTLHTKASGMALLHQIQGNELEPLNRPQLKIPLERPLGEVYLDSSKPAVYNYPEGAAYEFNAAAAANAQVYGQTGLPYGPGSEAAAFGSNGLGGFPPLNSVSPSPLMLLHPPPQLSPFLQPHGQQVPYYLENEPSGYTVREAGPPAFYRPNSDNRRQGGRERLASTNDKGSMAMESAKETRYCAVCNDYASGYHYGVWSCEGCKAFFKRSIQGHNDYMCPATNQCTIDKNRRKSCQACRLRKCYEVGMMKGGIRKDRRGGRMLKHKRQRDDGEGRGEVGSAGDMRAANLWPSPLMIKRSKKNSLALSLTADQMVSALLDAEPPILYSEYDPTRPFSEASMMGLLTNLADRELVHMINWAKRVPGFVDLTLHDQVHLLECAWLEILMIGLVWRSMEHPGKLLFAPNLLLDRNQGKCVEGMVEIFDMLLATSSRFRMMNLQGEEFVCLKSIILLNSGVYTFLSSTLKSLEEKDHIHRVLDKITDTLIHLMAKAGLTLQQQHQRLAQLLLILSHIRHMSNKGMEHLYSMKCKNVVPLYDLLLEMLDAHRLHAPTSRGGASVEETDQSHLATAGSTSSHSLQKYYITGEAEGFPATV
Procedure, shortened: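 HEK293 cells stably carrying an ER-alpha-UAS-bla beta-lactamase reporter were pre-cultured overnight in 2% charcoal-stripped FBS medium. Test compounds in DMSO were added together with 17beta-estradiol for 18 hr at 37C. Read-out was fluorescence after 2 hr with LiveBLAzer B/G FRET substrate at room temperature.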

[4] = biological target: Estrogen receptor (Homo sapiens) (UniProt P03372); assay: qHTS assay to identify small molecule agonists of the estrogen receptor alpha (ER-alpha) signaling pathway (AID 743075; calls by dose curve)
[5] = biological target: Estrogen receptor (Homo sapiens) (UniProt P03372); assay: qHTS assay to identify small molecule agonists of the estrogen receptor alpha (ER-alpha) signaling pathway using the BG1 cell line (AID 743079); settings: BG1Luc4E2 cells, ERE-luciferase agonist, 22 h; activation: at 70.3 µM (top of the series); note: nearly all actives have a fitted effect of over 20% in size; note: potency is the fitted concentration of half-maximal effect
[6] = qHTS assay to identify aromatase inhibitors - cell viability counter screen (AID 743084);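 note: cells stimulated with testosterone during compound exposure; nearly all actives have a fitted effect of over 55% in size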; note: potency is the fitted concentration of half-maximal effect
[7] = qHTS assay to identify small molecule antagonists of the estrogen receptor alpha (ER-alpha) signaling pathway using the BG1 cell line (AID 743080; calls by dose curve;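 note: BG1 cells stimulated with 17beta-estradiol alongside compound; nearly all actives have a fitted effect of over 25% in size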; note: potency is the fitted concentration of half-maximal effect)
Procedure, shortened: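 Seeding, 24 h rest, compound transfer from DMSO, 17beta-estradiol addition, 21.5 h incubation, CellTiter-Fluor (30 min, 37 C), then ONE-Glo (30 min, room temperature): this sequence was run on BG1-Luc-4E2 reporter cells.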

[8] = qHTS assay to identify small molecule antagonists of the estrogen receptor alpha (ER-alpha) signaling pathway using the BG1 cell line - cell viability counter screen (AID 743081);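 note: compound given together with 17beta-estradiol as the ER stimulus; nearly all actives have a fitted effect of over 45% in size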
[9] = biological target: Aromatase (Homo sapiens) (UniProt P11511); assay: qHTS assay to identify aromatase inhibitors (AID 743083); note: nearly all actives have a fitted effect of over 55% in size; note: potency is the fitted concentration of half-maximal effect
Sequence of Aromatase (Homo sapiens) (P11511 whole entry, looked up): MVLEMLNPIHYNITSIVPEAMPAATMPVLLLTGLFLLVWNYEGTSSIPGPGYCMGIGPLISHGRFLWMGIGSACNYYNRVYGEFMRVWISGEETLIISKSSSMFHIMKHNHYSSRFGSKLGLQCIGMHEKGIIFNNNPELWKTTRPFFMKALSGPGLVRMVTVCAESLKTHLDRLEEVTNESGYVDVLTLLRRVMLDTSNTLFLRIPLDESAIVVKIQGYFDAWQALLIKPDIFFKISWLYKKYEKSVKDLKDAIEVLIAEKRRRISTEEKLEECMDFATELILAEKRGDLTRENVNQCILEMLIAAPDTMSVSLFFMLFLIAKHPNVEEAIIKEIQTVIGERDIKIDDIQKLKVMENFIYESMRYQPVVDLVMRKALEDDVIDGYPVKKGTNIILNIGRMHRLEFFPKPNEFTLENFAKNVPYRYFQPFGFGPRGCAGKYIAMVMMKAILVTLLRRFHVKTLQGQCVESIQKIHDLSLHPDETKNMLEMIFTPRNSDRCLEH

[10] = qHTS assay to identify small molecule antagonists of the estrogen receptor alpha (ER-alpha) signaling pathway - cell viability counter screen (AID 743074; calls by dose curve; note: nearly all actives have a fitted effect of over 45% in size)

Measured: Potency

CN(C)c1ccc(N)cc1
inactive: [2] | [4]
active: [1] 47.4 µM | [3] 60.2 µM [inconclusive] | [5] 7.51 µM | [6] 66.9 µM

CC(Cc1ccc(O)cc1)NCC(O)c1cc(O)cc(O)c1 (configuration not stated)
inactive: [1] | [2] | [3] | [4] | [7] | [8] | [9] | [6]

O=[N+]([O-])c1ccc(CCl)cc1
inactive: [1] | [2] | [3] | [10] | [4] | [5] | [8] | [9] | [6]

ClCBr
inactive: [1] | [2] | [3] | [10] | [4] | [7] | [8] | [9] | [6]

CC(C)C(Nc1ccc(C(F)(F)F)cc1Cl)C(=O)OC(C#N)c1cccc(Oc2ccccc2)c1 (configuration not stated)
inactive: [1] | [2] | [3] | [10] | [5] | [7] | [8] | [9] | [6]

COc1nc(C)nc(NC(=O)NS(=O)(=O)c2ccccc2Cl)n1
inactive: [1] | [2] | [3] | [10] | [7] | [8] | [9] | [6]

Clc1ccc(C(c2ccc(Cl)cc2)C(Cl)Cl)cc1
62.1 µM (active) and inactive: [9]
active: [1] 24.7 µM and 43.3 µM
inactive: [2] | [3] | [10] | [4] | [7] | [8] | [6]

c1ccc(N=NNc2ccccc2)cc1
inactive: [1] | [2] | [10] | [4] | [9]
active: [3] 21.9 µM [inhibitor] | [5] 14.2 µM and 54.5 µM | [7] 68.6 µM

CC(C)N(C(=O)CCl)c1ccccc1
inactive: [2] | [10] | [4] | [8]
active: [1] 68.6 µM and 48.6 µM | [3] 15.5 µM [inconclusive] and 6.92 µM [inconclusive] | [7] 54.5 µM and 61.1 µM | [9] 21.7 µM and 27.3 µM | [6] 24.3 µM

COC(=O)/C=C(\C)OP(=O)(OC)OC
inactive: [1] | [2] | [3] | [10] | [7] | [8] | [6]

COC(=O)C(C)N(C(=O)c1ccco1)c1c(C)cccc1C (configuration not stated)
inactive: [1] | [2] | [3] | [10] | [4] | [5] | [8] | [9] | [6]

CCOP(=S)(NC(C)C)Oc1ccccc1C(=O)OC(C)C (configuration not stated)
inactive: [2] | [3] | [4] | [5] | [8] | [6]
active: [1] 54.5 µM | [9] 38.6 µM

c1ccc2nc(N3CCNCC3)ccc2c1
active: [1] 29.8 µM
inactive: [2] | [3] | [4] | [6]

CC(C)NCC(O)c1ccccc1Cl (configuration not stated)
inactive: [1] | [2] | [3] | [10] | [4] | [5] | [7] | [8] | [9] | [6]

CCC[CH2][Sn]([CH2]CCC)([O]C(C)=O)[O]C(C)=O
active: [1] 3.89 µM | [3] 31.2 µM [inconclusive] | [9] 15.5 µM | [6] 13.8 µM
inactive: [2] | [10] | [4]

N#CSCc1ccccc1
inactive: [1] | [2] | [3] | [10] | [5] | [7] | [8] | [9] | [6]

CNC(=O)Oc1cc(C)cc(C(C)C)c1
inactive: [1] | [2] | [10] | [4] | [5] | [7] | [8] | [9] | [6]

CCCCN(CCCC)C(=S)[S-].CCCCN(CCCC)C(=S)[S-].[Ni+2]
inactive: [1] | [2] | [3] | [10] | [4] | [7] | [8] | [9] | [6]

CC(C)[C@@H](Nc1ccc(C(F)(F)F)cc1Cl)C(=O)OC(C#N)c1cccc(Oc2ccccc2)c1 (some centres not stated)
inactive: [1] | [2] | [3] | [10] | [5] | [7] | [8] | [9] | [6]

Cc1cccc(Cc2cnc[nH]2)c1C
inactive: [1] | [2] | [3] | [4] | [5] | [7] | [8] | [6]

CC(C)C(Br)C(=O)NC(N)=O (configuration not stated)
inactive: [1] | [2] | [3] | [4] | [5] | [7] | [8] | [9] | [6]

COc1c2c(cc3c1OCO3)CCN(C)C2
inactive: [1] | [2] | [3] | [10] | [4] | [5] | [7] | [9] | [6]

COP(=O)(OC)O/C(=C\Cl)c1cc(Cl)c(Cl)cc1Cl
active: [1] 27.3 µM | [3] 24.5 µM [inconclusive] | [7] 68.6 µM | [9] 30.6 µM
inactive: [2] | [8]

C=Cc1cccc(CCl)c1
inactive: [1] | [2] | [3] | [10] | [4] | [5] | [7] | [8] | [9] | [6]

COP(=S)(OC)Oc1ccc([N+](=O)[O-])c(C)c1
inactive: [1] | [2] | [10] | [4] | [5] | [7] | [8] | [6]
